system: RARg homodimer (NR concentration 270 nM); test: PBM binding z-score (relative to random genomic background probes); higher = stronger binding; sequences stand for … in GC…GCGATTGACAGCGTAGAATGAAGG
Method in brief: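 Each nuclear receptor dimer, without ligand, was incubated for 1 h on custom Agilent 4×180K protein-binding microarrays. Binding was detected with antibodies against each partner (one per run), and scanned fluorescence was regression-normalized. The binding z-scores are referenced to random human genomic background probes.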

Sequence	PBM binding z-score
ATATGTAGGTTATCGGGTCATTCAGTTTGCGCAT	2.5
TAGCCTAGGTCATGCGGGCTAGTATAGTGTCGGC	3.75
TTACCAAGGTGAAGTTCGTTGATCCCTCTGTAGA	0.824
TCAGACAGGTGAACGTAACTCAGGTACGCAGTCG	0.768
CCAGACAGGTGAGAAGGTAACTCATCCTCGATTA	0.745
TCTATTAGTTGATTAGGGCCACCGAAACAGCGGA	0.582
CCTTACGGGTCAAAGTTATAGCACGGGTGGTACG	3.89
CCTAGCAGGCCAATCTGGGTCACTCACGGCTTGA	1.36
CCGAGTAGGTTTTGGGGCATTCAGGCAACGGTGA	-0.424
TAGCCTAGGTCATGGGGCCAGTATAGTACGCATC	4.7
CCGATTAGGTTATGGGGCATTCAGGCAACGGTGA	0.783
CGAACGAGCGCATGAGTTGATAGCAAATGCCGAT	-0.247
CGTCCAAGGTCATAGGAGGTCTGTGAAGACAGAT	5.79
CGTCCAAGGTCATAGGATGTCAGTGAAGACAGAT	6.37
ACTAGCAGGCCAAGGGTCACTCATGATTAGTCCG	3.58
CCTCTTAGTTGACCATAAGGGCAACCGAAGCTCG	1.15
ATATGTAGGTTACATCCGGGGCATTCAGGCTATG	1.3
CCTAGCAGGCCAATCTGGGCCACTCAAGGCTTGA	-0.168
CGTCCTAGGTCAAGGTCAGTGAAAGAGACTCGAA	6.43
GGAACGAGGGCAAGTTGGTAGCAGAGTTTGATGG	2.08

Sequence	PBM binding z-score
ACAGACAGGTGAGTGAAGGTTACTCAGCTGGACG	0.906
ACTTACGGGTCAACGAGGTGATAGCACGCGTATA	4.83
AGAACGAGGACACGCTGAGTTGATAGCAGAGTAG	1.74
AGAACGAGGGCAATGTGTTGATAGCACGGGTGGC	1.44
ACTTACGGGTCAACGAGGTTATATCACGCGTATA	4.95
GCTCGAAGGACAAGGTCAGAGCTTTGTCCGTAGA	3.49
CCTACTGGGCCATCCGGTCATTGATATCAACGTT	1.34
TTTATTAGTTGATTAGGGCAACCGAAACAGCGGA	0.769
CCTTACGGGTCACGAGGGTATAGCACGACGAGCG	5.72
CTCGAAAGGTCGGTTGAGATGAGTATACGGATAA	2.5
GTTATTAGTTGAAAGGGCAACCGAATGATTCTCG	1.95
ATCTCTAGGTAAGACGCAGTTCAGTGAAGAACGC	0.097
TCACATAGGTAAACAGGTGAAAGTCCGTAAGTTA	0.415
ATGGAAAGGTCGACGAGGTGAGTATACACCGTTT	4.05
CTACCAAGGTGATCAAGGTCGTTGATTACTATTC	0.808
ATCGAAAGGTCGTGAGGTGAGAATACAGAAAGGC	3.89
CCTAGTTGGTCAAGGTTACACACGCTATAGGTAC	1.86
TCTAGTTGGTCACTGAGGTCACACACGACGGGTA	4.83
AGAACGGGGGCACGCTGAGTTGATAGCAGAGTAG	3.2

Source: the supplement of paper PMC6555819
